Bioassay records deposited in PubChem by Broad Institute.
Pf Dd2 growth: P. falciparum Dd2 growth inhibitors, primary screen, SYBR Green fluorescence, single dose replicates; 72 h; stronger effect = lower value; activity change, % at 10 µM; AID 1159554, 2015; 94,000 compounds, 2.3% hits; in the data active = activity change below about -80%; inconclusive = no clear call, values can overlap the other calls
C diff growth: C. difficile growth inhibitors, primary screen, HTS; Clostridium difficile clinical isolate growth, OD600, 24 h; stronger effect = lower value; growth activity, negative = inhibition, % at 16 µg/mL (by protocol); 86,000 compounds, 0.25% hits; AID 1259249, 2017;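 active = mean growth activity at or below -80% and every replicate also at or below -80%; inconclusive = mean at or below -80% but some replicate above -80%; inactive = mean growth activity above -80%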;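 also: 0% = DMSO wells and -100% = levofloxacin 16 µg/mL wells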
* marks the source's active call; other numbers are inactive results; ! = repeats disagree. Sampled rows, rich in hits. Any-hit rate of the full collection: about 2.3%.

Results for COc1cc(CN2CC3(CCN(C(=O)c4cccnc4)CC3)c3c([nH]c4cc(OC)ccc34)[C@@H]2CO)cc(OC)c1 ?
Pf Dd2 growth: -89.4*; C diff growth: -0.7

What do the screens show for `CCC(=O)N1CC2(C1)CN(Cc1cccc(Cl)c1)[C@@H](CO)c1c2c2ccc(OC)cc2n1C`?
Pf Dd2 growth: -49.5; C diff growth: 11.6

What do the screens show for `C[C@@H]1CCCCO[C@@H](CN(C)Cc2ccc3c(c2)OCO3)[C@@H](C)CN([C@@H](C)CO)C(=O)c2cc(NC(=O)Nc3ccc(C(F)(F)F)cc3)ccc2O1`?
Pf Dd2 growth: -55.9; C diff growth: -36.8

What do the screens show for `O=C(C[C@@H]1CC[C@@H]2[C@H](COC[C@@H](O)CN2Cc2ccccc2F)O1)N[C@@H]1CCN(Cc2ccccc2)C1`?
Pf Dd2 growth: -19.5

What do the screens show for `C[C@H](CO)N1C[C@H](C)[C@@H](CN(C)S(C)(=O)=O)Oc2cc(C#Cc3ccc(F)cc3)ccc2S1(=O)=O`?
Pf Dd2 growth: -16.4; C diff growth: 1.3

Results for CO[C@@H](CN(C)C(=O)C1CCOCC1)[C@@H](C)CN(C(=O)Nc1ccc(F)cc1)[C@H](C)CO ?
Pf Dd2 growth: 40.0

How did CCCN(C)C[C@H]1OCCCC[C@H](C)Oc2ccc(NS(=O)(=O)c3c(C)noc3C)cc2C(=O)N([C@@H](C)CO)C[C@@H]1C do in these assays?
Pf Dd2 growth: -88.9*; C diff growth: -2.7

How did C[C@@H]1CN([C@H](C)CO)C(=O)c2cc(NC(=O)Nc3ccccc3)ccc2O[C@@H](C)CCCCO[C@H]1CN(C)S(=O)(=O)c1ccccc1 do in these assays?
Pf Dd2 growth: -78.6

Results for O=C(C1CC1)N1C[C@@H]2[C@H](c3ccccc31)[C@@H](CO)N2C(=O)c1ccccc1 ?
Pf Dd2 growth: -6.9; C diff growth: -7.2

How did C[C@@H]1CCCCO[C@@H](CN(C)C(=O)Nc2ccc3c(c2)OCO3)[C@@H](C)CN([C@@H](C)CO)C(=O)c2cc(NC(=O)Cc3ccccc3)ccc2O1 do in these assays?
Pf Dd2 growth: -83.5*; C diff growth: -0.2

What do the screens show for `Cc1ccc(S(=O)(=O)N(C)C[C@@H]2OCCCC[C@@H](C)Oc3ccc(NC(=O)C4CCCCC4)cc3C(=O)N([C@@H](C)CO)C[C@H]2C)cc1`?
Pf Dd2 growth: -61.9

What do the screens show for `C[C@@H]1CCCCO[C@H](CN(C)S(=O)(=O)c2cccs2)[C@H](C)CN([C@@H](C)CO)C(=O)c2cc(NC(=O)NC3CCCCC3)ccc2O1`?
Pf Dd2 growth: -83.8*; C diff growth: 6.9

What do the screens show for `COCCNC(=O)[C@H]1[C@H](CO)[C@H]2Cn3c(ccc(-c4ccccc4F)c3=O)[C@@H]1N2S(C)(=O)=O`?
C diff growth: -0.3

What do the screens show for `CCCC#Cc1ccc2c(c1)O[C@@H](CN(C)C(=O)C1CCC1)[C@@H](C)CN([C@H](C)CO)S2(=O)=O`?
Pf Dd2 growth: -31.1; C diff growth: 4.6

What do the screens show for `CO[C@H]1CN(C)C(=O)c2ccc(NC(=O)c3ccno3)cc2OC[C@@H](C)N(S(C)(=O)=O)C[C@@H]1C`?
Pf Dd2 growth: 11.1

Results for C[C@@H]1CN([C@H](C)CO)C(=O)c2cc(NS(=O)(=O)c3cn(C)cn3)ccc2O[C@@H](C)CCCCO[C@@H]1CN(C)Cc1ccc2c(c1)OCO2 ?
Pf Dd2 growth: -7.3

What do the screens show for `O=C(C1CCCC1)N1CC(=O)N2[C@H](CO)[C@@H](c3ccc(-c4cccnc4)cc3)[C@@H]2C1`?
Pf Dd2 growth: 6.0; C diff growth: -2.2

Results for C[C@H]1CCCCO[C@H](CN(C)C(=O)Nc2ccc(C(F)(F)F)cc2)[C@@H](C)CN([C@@H](C)CO)C(=O)c2cc(NC(=O)Nc3cccc4ccccc34)ccc2O1 ?
Pf Dd2 growth: -82.8*; C diff growth: -18.9

Results for C[C@@H]1CN([C@@H](C)CO)C(=O)c2cccc(NC(=O)CCCCCC(=O)Nc3ccccc3N)c2O[C@H]1CN(C)S(=O)(=O)c1ccc(F)cc1 ?
Pf Dd2 growth: -75.9; C diff growth: -4.7

What do the screens show for `CCCNC(=O)N1[C@H](CO)[C@@H](c2ccc(-c3ccccc3F)cc2)[C@@H]1C#N`?
Pf Dd2 growth: -16.5; C diff growth: 1.2

Results for COc1ccccc1C#Cc1ccc([C@H]2[C@@H](C#N)N(C(=O)C3CC3)[C@H]2CO)cc1 ?
Pf Dd2 growth: -85.2*; C diff growth: 4.7

What do the screens show for `C[C@H]1CN([C@@H](C)CO)C(=O)c2cccc(NS(=O)(=O)c3cccs3)c2O[C@H]1CN(C)C(=O)Nc1ccc(C(F)(F)F)cc1`?
Pf Dd2 growth: -17.7

Results for C[C@@H]1CN([C@H](C)CO)S(=O)(=O)c2ccc(C#Cc3ccccc3)cc2O[C@@H]1CN(C)C(=O)C1CC1 ?
Pf Dd2 growth: -82.2*; C diff growth: 4.0

How did COc1ccc2c3c(n(C)c2c1)[C@@H](CO)NCC31CN(C(=O)Nc2ccc3c(c2)OCO3)C1 do in these assays?
Pf Dd2 growth: -47.1; C diff growth: 1.0

How did CC=Cc1ccc2n(c1=O)C[C@H]1[C@H](CO)[C@@H](C(=O)NCC3CC3)[C@@H]2N1CCC(F)(F)F (mixture of isomers) do in these assays?
Pf Dd2 growth: 3.9; C diff growth: -1.9

How did COCC(=O)N1CCC2(CC1)CN(Cc1ccc3c(c1)OCO3)[C@@H](CO)c1c2c2ccc(OC)cc2n1C do in these assays?
Pf Dd2 growth: -70.7; C diff growth: 48.0

Results for C[C@@H]1CCCCO[C@H](CN(C)Cc2ccc3c(c2)OCO3)[C@@H](C)CN([C@@H](C)CO)C(=O)c2cc(NS(=O)(=O)c3cn(C)cn3)ccc2O1 ?
Pf Dd2 growth: -25.5; C diff growth: 0.9

What do the screens show for `CCCN(C)C[C@@H]1Oc2cc(C#Cc3ccccn3)ccc2S(=O)(=O)N([C@H](C)CO)C[C@@H]1C`?
Pf Dd2 growth: -54.0; C diff growth: -3.1

What do the screens show for `COc1ccc(-c2ccc([C@@H]3[C@@H](CO)N4C(=O)CN(C(=O)C5CCCC5)C[C@@H]34)cc2)cc1`?
Pf Dd2 growth: -85.6*; C diff growth: -9.1

How did COc1cccc(-c2ccc(C3[C@H]4CNC[C@@H]3N4C(=O)Nc3ccc(C(F)(F)F)cc3)cc2)c1 (stereo partly specified) do in these assays?
Pf Dd2 growth: 8.8; C diff growth: -94.1*!

Results for C[C@H]1CCCCO[C@@H](CN(C)S(=O)(=O)c2ccc(Cl)cc2)[C@@H](C)CN([C@@H](C)CO)C(=O)c2cc(N(C)C)ccc2O1 ?
C diff growth: 0.1

Results for C[C@@H]1CN([C@@H](C)CO)C(=O)c2cc(NC(=O)Nc3ccccc3)ccc2O[C@@H](C)CCCCO[C@@H]1CN(C)C(=O)Nc1cccc2ccccc12 ?
Pf Dd2 growth: -84.4*; C diff growth: 3.7

What do the screens show for `C[C@@H]1CN([C@H](C)CO)C(=O)c2cc(NS(=O)(=O)c3ccccc3)ccc2O[C@@H](C)CCCCO[C@@H]1CN(C)S(=O)(=O)c1ccc(Cl)cc1`?
Pf Dd2 growth: -74.4; C diff growth: 1.2
